The whole screen tested about 370,000 compounds, of which about 6,800 (1.8%) were called active.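 Rule for the calls: active = activation above a cutoff set at the mean of all screened compounds plus 3 SD (cut at about 10% in these data); inactive = the rest.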 The list comes from a sample in which actives are over-represented; it also holds similar structures and randomly drawn compounds.
System: Nuclear hormone receptor DAF-12 (Heterodera glycines), GAL4 fusion
Assay: H. glycines DAF-12 receptor agonists, primary screen, cell-based, luminescence, HEK293, GAL4 fusion, UAS-luciferase (AID 687014);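 note: 0% = DMSO wells and 100% = sodium butyrate wells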
Conditions: HEK293 GAL4-hgDAF12 UAS-luciferase reporter, agonist luminescence; at 6.8 µM; active compounds read high; normalized to butyrate control

Structure (SMILES) | activation
CC(NCc1ccco1)C(=O)N1CCCCC1 (stereo unspecified) | 1.35% (inactive)
COC(=O)[C@]12C[C@H](CC(=O)NCc3cccc(C(F)(F)F)c3)C(=O)N(Cc3ccc4c(c3)OCO4)C1=C[C@H](COCc1ccccc1)O[C@@H]2C | 1.05% (inactive)
CCN(CC)S(=O)(=O)c1cccc(NC(=O)c2ccc(S(=O)(=O)N3CCCC3)cc2)c1 | -4.53% (inactive)
COC(=O)C1=C(C(=O)OC)C2C=C(C(C)C)C1C(=O)C2(C)O (stereo unspecified) | 2.89% (inactive)
CCOC(=O)C1=C(C)c2ccccc2OC1C(=O)OCC (stereo unspecified) | 12.1% (active)
Cc1cc(NS(=O)(=O)c2ccc(NC(=O)CSc3nnc(-c4ccc(C(C)(C)C)cc4)n3Cc3ccco3)cc2)nc(C)n1 | 0.44% (inactive)
O=C(O)C1CCCN1S(=O)(=O)c1ccc(Br)cc1 (stereo unspecified) | 0.88% (inactive)
CN(C)/C=C(\C#N)C(=O)c1cccnc1Oc1cccc(F)c1 | -0.67% (inactive)
O=C(CSc1nnc(-c2ccccn2)n1-c1ccccc1)Nc1ccc2cn[nH]c2c1 | 6.78% (inactive)
Cc1ccc(Nc2nc(-c3ccc(O)cc3O)cs2)nc1 | 11% (active)
N#Cc1ccc(OCC(=O)Nc2nc(-c3ccccn3)cs2)cc1 | -6.22% (inactive)
COC(=O)[C@H](C(C)C)N(CCCc1cn(Cc2ccccc2)nn1)S(=O)(=O)c1ccc(F)cc1Br | -3.54% (inactive)
Nc1[nH]c(C(=O)c2ccc(Br)cc2)c(-c2ccc3c(c2)OCO3)c1C(=O)NCCc1c[nH]c2ccccc12 | 1.89% (inactive)
O=C(NN=Cc1ccc2c(c1)CCC2)c1ccccc1O | 14.7% (active)
CN(C)c1ccc(/C=C2\NC(=S)N(Cc3ccccc3)C2=O)cc1 | 2.67% (inactive)
CC(=O)N1C(C)c2ccccc2C(C)(C)CC12CCCCC2 (stereo unspecified) | -2.75% (inactive)
Cc1nn(-c2ccc([N+](=O)[O-])cc2)c(N)c1-c1ccccc1 | 16.8% (active)
O=C(COc1cccc(-n2cnnn2)c1)NCCC1=CCCCC1 | -1.74% (inactive)
CCOC(=O)CC(NC(=O)C1c2ccccc2Oc2ccccc21)c1ccc(C)cc1 (stereo unspecified) | -2.51% (inactive)
O=C(Nc1ccccc1C(=O)N1CCOCC1)c1ccc(Cl)cc1 | -2.57% (inactive)
CCOC(=O)[C@]12CCCC=C1N(Cc1ccc(OC)cc1)C(=O)[C@@H]2CC(=O)N1CCOCC1 | 0.99% (inactive)
COc1ccc2nc(-c3ccccn3)ccc2c1 | 14.8% (active)
COc1ccc(-n2c(COc3ccc(C)cc3)nnc2SCC(=O)Nc2ccc(Oc3ccccc3)cc2)cc1 | 3.51% (inactive)
CN(C)C(=O)N1CCN(C(=O)[C@@H](Cc2ccccc2)NC(=O)[C@H]2O[C@@H](n3ccc(N)nc3=O)[C@H](O)[C@@H]2O)CC1 | 1.19% (inactive)
Cc1cc(C)nc(NC(=O)/C=C/c2ccc(Cl)cc2)n1 | -0.13% (inactive)
CCOC(=O)c1nnn(CC(=O)Nc2cccc(F)c2)c1C(=O)OCC | -0.57% (inactive)

— PubChem BioAssay AID687014 (The Scripps Research Institute Molecular Screening Center, 2013)
